Seven molecules from PubChem BioAssay (NCI) can be followed below.

Holding throughout (assay): NCI-60 one-dose screen, 48 h (100 = growth as untreated, 0 = no growth, -100 = all killed)
One test relates to NCI-H23 lung. The following applies: 10 µM unless noted.
In another test the test system is NCI-H226 lung. The conditions noted are these: 10 µM unless noted.
In another test the test system is NCI-H322M lung. The conditions noted are these: 10 µM unless noted.
Another test deals with HOP-62 NSCLC. The conditions noted are these: 10 µM unless noted.
A further test deals with NCI-H460 lung. The conditions noted are these: 10 µM unless noted.
The subject of a further test is HOP-92 NSCLC. The following applies: 10 µM unless noted.
The next test has as its system NCI-H522 lung. The conditions noted are these: 10 µM unless noted.
For the next test, the system named is A549/ATCC NSCLC. The conditions noted are these: 10 µM unless noted.
A further test has as its system 786-0 renal. The conditions noted are these: 10 µM unless noted.
The next test relates to COLO 205 colon. The conditions noted are these: 10 µM unless noted.
The test system of a further test is DU-145 prostate. The following applies: 10 µM unless noted.
The next test has as its system MALME-3M melanoma. The following applies: 10 µM unless noted.
The next test has as its system MDA-MB-231 breast. The conditions noted are these: 10 µM unless noted.
Another test has as its system RXF 393 renal. The following applies: 10 µM unless noted.
For a further test, the system named is SF-268 CNS. The following applies: 10 µM unless noted.
For a further test, the system named is SF-295 CNS. The conditions noted are these: 10 µM unless noted.
The subject of the next test is SF-539 CNS. The conditions noted are these: 10 µM unless noted.
Another test relates to UACC-257 melanoma. The conditions noted are these: 10 µM.
The next test relates to M14 melanoma. The following applies: 10 µM unless noted.

About 83,000 compounds went through this panel and 20% of them were active in at least one assay; those are over-represented in the sample as a whole.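 A percent growth of 40 corresponds to 60% growth inhibition; 0 means no net growth; -100 means all cells died. Active threshold: below 10.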 A number with no mark means an inactive call. Active and inactive are the calls of the source.

Take `C=C1C(=O)O[C@@H]2C[C@@H](C)CCC(=O)[C@](C)(OC(C)=O)C[C@H](OC(=O)/C(C)=C\C)[C@@H]12`: the growth in the test on NCI-H23 lung is 70.6%; with NCI-H226 lung it was 104%; in the test on NCI-H322M lung, 102%; with HOP-62 NSCLC it was 105%; with NCI-H460 lung it was 97.3%; with HOP-92 NSCLC it was 80%. The growth in the test with NCI-H522 lung is 11.8%; in the test on A549/ATCC NSCLC, 87.7%; with 786-0 renal, 90.8%; in the test on COLO 205 colon, 28.6%; in the test on DU-145 prostate, 37.2%; with MALME-3M melanoma it was 85.5%. In addition, the growth in the test on MDA-MB-231 breast is 50.4%; in the test on RXF 393 renal, 51.3%; with SF-268 CNS it was 96.1%; in the test on SF-295 CNS it was 97.5%; in the test on SF-539 CNS it was 72.3%; in the test on UACC-257 melanoma it was 73.4%. For the same molecule, the growth in the test on M14 melanoma was 82.4%.

`COc1cc2c3c(n(CCCNC4CCCC4)c(=O)c2cc1OC)-c1cc2c(cc1C3=O)OCO2`: the growth with NCI-H23 lung is -62.8% (active); in the test with NCI-H226 lung it was 80.5%; with NCI-H322M lung, 6.3% (active); in the test with HOP-62 NSCLC, -78% (active); with NCI-H460 lung it was -74.4% (active); in the test on HOP-92 NSCLC it was 103%. In addition, the growth in the test on NCI-H522 lung was 54.6%; in the test on A549/ATCC NSCLC it was -78.8% (active); in the test with 786-0 renal it was -87.9% (active); with COLO 205 colon it was -89.9% (active); in the test on DU-145 prostate, -78.5% (active); in the test on MALME-3M melanoma, -75% (active). For the same molecule, the growth in the test with MDA-MB-231 breast was -76.6% (active); with RXF 393 renal, 49.7%; in the test with SF-268 CNS, -42.7% (active); in the test with SF-295 CNS, -76.8% (active); with SF-539 CNS, -85.4% (active); in the test with M14 melanoma, -88.9% (active).

For `CCN1CCN(Cc2ccc(C(=O)Nc3nc4ccc(Oc5ccnc(C(=O)NC)c5)cc4s3)cc2C(F)(F)F)CC1`, the growth in the test with NCI-H23 lung was 42%; in the test with NCI-H226 lung, 76.3%; with NCI-H322M lung, 66.1%; with HOP-62 NSCLC, 63.9%; with NCI-H460 lung, 26.2%; with HOP-92 NSCLC it was 37.4%. The growth was 58.9% in the test on NCI-H522 lung; 60.1% in the test on A549/ATCC NSCLC; 39.5% in the test on 786-0 renal; -43% (active) in the test on COLO 205 colon; 79.3% in the test on DU-145 prostate; -5.31% (active) in the test with MALME-3M melanoma. Moreover, the growth in the test with MDA-MB-231 breast is 52%; with RXF 393 renal it was 25%; in the test on SF-268 CNS, 78.1%; in the test on SF-295 CNS it was 35.1%; in the test on SF-539 CNS, -42.2% (active); in the test with UACC-257 melanoma, -2.29% (active). The growth in the test with M14 melanoma is -4.9% (active).

On to `Cc1cc(=O)n2nc(-c3c[nH]c4ccccc34)sc2n1`, for which the growth in the test with NCI-H23 lung was 92.6%; with NCI-H226 lung it was 98.6%; in the test with NCI-H322M lung, 93.4%; in the test with HOP-62 NSCLC, 101%; with NCI-H460 lung it was 100%; with HOP-92 NSCLC, 98.4%. Besides, the growth with NCI-H522 lung is 90.4%; in the test with A549/ATCC NSCLC, 96.3%; in the test on 786-0 renal, 106%; with COLO 205 colon it was 102%; in the test with DU-145 prostate, 107%; in the test on MALME-3M melanoma it was 85%. For the same molecule, the growth was 90.6% with MDA-MB-231 breast; 105% in the test with RXF 393 renal; 102% in the test with SF-268 CNS; 103% with SF-295 CNS; 92.7% in the test on SF-539 CNS; 107% in the test with M14 melanoma.

As to `COc1ccc([C@H]2[C@H](O)C(=O)N2c2cc(OC)c(OC)c(OC)c2)cc1Cl`, the growth in the test on NCI-H23 lung was 29.9%; with NCI-H226 lung, 21.6%; with NCI-H322M lung, 49.1%; with HOP-62 NSCLC it was 23.1%; in the test with NCI-H460 lung it was 1.57% (active); in the test with HOP-92 NSCLC it was -6.45% (active). In addition, the growth in the test with NCI-H522 lung was -39.7% (active); with A549/ATCC NSCLC, 19.1%; in the test on 786-0 renal, 22.1%; with COLO 205 colon, -79.3% (active); with DU-145 prostate, 18.3%; with MALME-3M melanoma, 65.9%. Moreover, the growth is 26.9% in the test with MDA-MB-231 breast; 24.3% in the test with RXF 393 renal; 44.7% with SF-268 CNS; 5.44% (active) in the test with SF-295 CNS; -9.87% (active) in the test with SF-539 CNS; 40.8% in the test with UACC-257 melanoma. In addition, in the test on M14 melanoma, the growth was 10.3%.

With `COc1cnc2c(c1)C(=O)c1c-2n(CCCNCC2CC2)c(=O)c2cc(F)ccc12`, the growth in the test with NCI-H23 lung was -44.5% (active); in the test on NCI-H226 lung, -14.1% (active); in the test with NCI-H322M lung it was -1.44% (active); with HOP-62 NSCLC it was -31.6% (active); with NCI-H460 lung, -66.6% (active); in the test on HOP-92 NSCLC it was -5.96% (active). Also, the growth in the test on NCI-H522 lung was -55.3% (active); in the test with A549/ATCC NSCLC it was -61.9% (active); in the test on 786-0 renal, -32.4% (active); in the test with COLO 205 colon, -45.8% (active); in the test with DU-145 prostate, 4.61% (active); in the test on MALME-3M melanoma it was -12.2% (active). For the same molecule, the growth in the test with MDA-MB-231 breast is -25.2% (active); in the test on RXF 393 renal, -47.5% (active); in the test on SF-268 CNS, 14.6%; in the test with SF-295 CNS it was -7.51% (active); with SF-539 CNS it was -65.6% (active); in the test on M14 melanoma, 15%.

`c1cncc(-c2cn3nc(-c4c[nH]c5ccccc45)sc3n2)c1`: the growth in the test with NCI-H23 lung was 49.9%; with NCI-H226 lung it was -48.5% (active); with NCI-H322M lung it was 72.2%; with HOP-62 NSCLC it was 66%; with NCI-H460 lung, 25.4%; in the test on HOP-92 NSCLC, 33.8%. The growth in the test on NCI-H522 lung was 2.85% (active); in the test with A549/ATCC NSCLC it was 57.8%; in the test on 786-0 renal, 22.5%; with COLO 205 colon it was 44.4%; in the test on DU-145 prostate, 73%; in the test on MALME-3M melanoma it was 38.3%. The growth was 52.5% in the test on MDA-MB-231 breast; 52.1% with RXF 393 renal; 83.4% in the test on SF-268 CNS; 74.7% in the test on SF-295 CNS; 42.2% with SF-539 CNS; 37% in the test on M14 melanoma.
